Source: PubChem BioAssay (National Center for Advancing Translational Sciences (NCATS))
GLP-1R agonist: qHTS of GLP-1 Receptor Agonists. HEK293 GLP-1R CRE-luciferase, luminescence, 4-6 h; cells express a hypersensitive GLP-1R form. 380,000 compounds, 0.007% hits. AID 624172, 2012. Potency, µM (titrated, usually from 45.6 µM), without a hit: at the top dose activation, usual class: activators. Glucagon-like peptide 1 receptor (Homo sapiens), P43220; also: % of control where 0% means no effect
Target sequence (P43220 whole entry, looked up): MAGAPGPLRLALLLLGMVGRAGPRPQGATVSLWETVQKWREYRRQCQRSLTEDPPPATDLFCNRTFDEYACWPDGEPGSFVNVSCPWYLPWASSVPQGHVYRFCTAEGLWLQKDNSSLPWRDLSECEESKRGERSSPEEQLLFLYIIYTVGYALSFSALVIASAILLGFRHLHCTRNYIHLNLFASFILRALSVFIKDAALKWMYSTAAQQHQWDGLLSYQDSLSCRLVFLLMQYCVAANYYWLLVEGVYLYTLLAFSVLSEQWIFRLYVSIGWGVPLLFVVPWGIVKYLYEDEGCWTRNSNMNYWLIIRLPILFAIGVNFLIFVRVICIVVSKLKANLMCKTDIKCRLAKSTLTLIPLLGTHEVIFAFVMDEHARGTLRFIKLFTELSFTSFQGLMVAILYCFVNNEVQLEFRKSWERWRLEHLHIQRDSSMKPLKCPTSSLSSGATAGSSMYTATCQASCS
Mito fusion act: qHTS Assay for Small Molecule Inhibitors of Mitochondrial Division or Activators of Mitochondrial Fusion. S. cerevisiae fusion-defective mutant growth rescue, CellTiterGlo 48 h. 320,000 compounds, 0.23% hits. Potency, µM (top dose mostly 46.1 µM), for the others: top-dose growth rescue (activation), usual class: activators; also: % of control where 0% means no effect; nearly all actives have a fitted effect of over 45% in size
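Read-out: ATP-based luminescence (CellTiterGlo, 10 min ambient) reporting growth of fusion-defective ts yeast after 48 hours at 37C on glycerol/ethanol YPEG medium in the presence of compound.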
GLP1R cytotox: qHTS of GLP-1 Receptor Inverse Agonists: Cytotox Screen | 410,000 compounds, 0.13% hits | Potency, µM (series often up to 38.3 µM), without a hit: at the highest dose activity change, negative = inhibition, hits mostly inhibitors | HEK293 cAMP-luciferase reporter cells, luminescence, 24 h | AID 624418, 2012;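 also: loss of luciferase light is scored as toxicity; % is scaled to controls: 0 for no effect and ±100 for the full control effect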
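Luminescence readout: signal drop marks cytotoxicity. Plated cells grew 12 h at 37 °C, 5% CO2, received 23 nL compound for 24 h, then got luciferase reagent, read after 12 min at RT.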
BRCA1 expr act: qHTS Assay to Identify Small Molecule Activators of BRCA1 Expression | MCF7-BRCA1-FFLuc reporter, luminescence, 48 h; response scale: scaled: vehicle 0%, 10 µM genistein 100% | Potency, µM (doses to about 46.1 µM), for the others: at the top dose activation, most hits filed as activators | AID 624202, 2012 | 380,000 compounds, 1.1% hits; also: nearly all actives have a fitted effect of over 80% in size
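Luminescence from a BRCA1-driven firefly luciferase in MCF7 cells was the read-out, taken 15 min after substrate addition following 48 h compound exposure at 37 °C. Data were normalized to a 10 microM genistein control and DMSO vehicle.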
GLP1R inv ag: qHTS of GLP-1 Receptor Inverse Agonists (Inhibition Mode); Potency, µM (series often up to 38.3 µM), inactives show top-dose activity change, negative = inhibition, hits mostly inhibitors; HEK293 GLP-1R CRE-luciferase, luminescence, 24 h; GLP-1R form is constitutively active; Glucagon-like peptide 1 receptor (Homo sapiens), P43220; 410,000 compounds, 1.6% hits; AID 624417, 2012; also: % is scaled to controls: 0 for no effect and ±100 for the full control effect; nearly all actives have a fitted effect of over 55% in size
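GLP-1R inverse agonism mode: basal reporter luminescence in engineered HEK293 cells measured after one day of compound exposure at 37 deg C, with a 12 min room-temperature detection step.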
An asterisk follows results filed as active; ? = inconclusive; / = no result given; ! = a repeat was not active; [ ] = dose if it differs, or a comment. In the library only some 2.8% were active in any assay of this set; here they are far more common. Calls follow the shape of the dose curve; as a rule, active = well fitted curve in the direction sought with a large enough effect; inconclusive = small, poorly fitted or top-dose-only effect, or another doubt; inactive = no such curve, though single readings can be large; an effect the other way counts as inactive or inconclusive. Potency is read from the fitted curve at half-maximal effect.

SMILES	GLP-1R agonist	Mito fusion act	GLP1R cytotox	BRCA1 expr act	GLP1R inv ag
O=C(Cn1cc(C(=O)c2ccccc2F)c2ccccc21)NCc1ccco1	-6%	3%	5%	-48%	0%
c1ccc(CN2CCc3nc4ccccc4cc3C2)cc1	5%	14%	-5%	10µM*	-10%
CC(Cc1ccccc1)NC(=O)CN1CCCC1=O (stereo unspecified)	16%	-4%	-9%	-15%	22%
CCCn1nnnc1NC(=O)c1ccc2ccccc2c1	-10%	?	?	-5%	?
CCN(CC)P(=O)(c1n(CC)cc[n+]1CC)N(CC)CC	0%	-8%	4%[7.66 µM]	22%	-6%[7.66 µM]
Cc1cccc(/C=C(\c2nc3ccccc3[nH]2)S(=O)(=O)c2ccccc2)c1	0%	0%	8.9µM*	-86%	5µM*
COc1ccccc1-c1ccc2c(c1)C(C)(Cc1ccc(Cl)c(Cl)c1)C(=O)N2 (stereo unspecified)	1%	/	?	-68%	?
CCCCNc1ccc2c3c(cccc13)C(=O)N(CCCC)C2=O	9%	16%	411%	-7%	7.1µM*
CC(C)C(=O)Nc1ccc([N+](=O)[O-])c(C(F)(F)F)c1	-4%	15µM*!	4%	0%	-3%
FC(F)(F)Oc1ccc(C2NCc3ccccc3-n3cccc32)cc1 (stereo unspecified)	8%	-31%	2%	-12%	?
COc1cccc(-c2nn(-c3ccc(C)cc3)cc2C(=O)N(C)CC(=O)Nc2cccc(F)c2)c1	-4%	?	?	-76%	7.1µM*
CN1CCN(c2ccc(NC(=S)NC(=O)/C=C/c3ccco3)cc2)CC1	11%	-36%	?	4.5µM*	155%
NC(Cc1ccc(Cl)cc1)c1csc(Nc2cnccn2)n1 (stereo unspecified)	-1%	/	-15%	0%	?
COc1ccc(C(=O)Nc2ccc(-c3cc(C(F)(F)F)nn3-c3ccccc3)cc2)cc1OC	/	0%	-19%	/	?
CCn1ccnc1CN1CCCC(C(=O)c2cc(C)c(OC)c(C)c2)C1 (stereo unspecified)	6%	-11%	?	-28%	?
COc1cc2c(cc1O)[C@@H]1Cc3ccc(OC)c(O)c3CN1CC2	-4%	0%	?	-57%	10µM*
C[C@]12C=CC(=O)C=C1C=C[C@@H]1C2CC[C@]2(C)C(=O)CCC12 (stereo partly specified)	-7%	7%	-11%	-27%	53%
CCOC(=O)[C@]12Cc3cc(OC)ccc3[C@H]1N(C1CCCCC1)C(=O)c1ccccc12	-11%	/	10µM*	-74%	2.5µM*
O=P(Nc1cccnc1)(Oc1ccccc1)Oc1ccccc1	13%	4%	4%	-6%	-6%
CC1(C)OC1COc1c2occc2cc2ccc(=O)oc12 (stereo unspecified)	-1%	6%	8%	-21%	-1%
CC(C)COP(=O)(c1ccc(N(C)C)cc1)C(Nc1ccccc1)c1ccccc1 (stereo unspecified)	-2%	-6%	-20%	-39%	?
COC(=O)C1=C(c2cc3ccccc3s2)C[C@@H]2CC[C@H]1N2C(=O)N1CCC(C)CC1	25%	/	-20%	-18%	10µM*
COc1ccc(C(=O)Nc2ccc(S(=O)(=O)N(Cc3ccccc3)c3ccccc3)cc2)cc1	/	/	-9%	/	5µM*
CN1CC(C(=O)c2ccc(F)cc2)C(c2ccc(F)cc2)C1 (stereo unspecified)	-2%	-13%	-10%	3%	?
C/C(CC(=O)Nc1ccc(Cl)c(C(F)(F)F)c1)=N\NC(N)=S	2%	14%	?	-25%	10µM*
